Results reported in ChEMBL document CHEMBL2218924, “A broad activity screen in support of a chemogenomic map for kinase signalling research and drug discovery” (Biochem J, 2013).

Columns and labels:
[1] = molecular target: T1, Serine/threonine-protein kinase TBK1 (Homo sapiens) (UniProt Q9UHD2); conditions: at 10 µM
T1 sequence (whole entry): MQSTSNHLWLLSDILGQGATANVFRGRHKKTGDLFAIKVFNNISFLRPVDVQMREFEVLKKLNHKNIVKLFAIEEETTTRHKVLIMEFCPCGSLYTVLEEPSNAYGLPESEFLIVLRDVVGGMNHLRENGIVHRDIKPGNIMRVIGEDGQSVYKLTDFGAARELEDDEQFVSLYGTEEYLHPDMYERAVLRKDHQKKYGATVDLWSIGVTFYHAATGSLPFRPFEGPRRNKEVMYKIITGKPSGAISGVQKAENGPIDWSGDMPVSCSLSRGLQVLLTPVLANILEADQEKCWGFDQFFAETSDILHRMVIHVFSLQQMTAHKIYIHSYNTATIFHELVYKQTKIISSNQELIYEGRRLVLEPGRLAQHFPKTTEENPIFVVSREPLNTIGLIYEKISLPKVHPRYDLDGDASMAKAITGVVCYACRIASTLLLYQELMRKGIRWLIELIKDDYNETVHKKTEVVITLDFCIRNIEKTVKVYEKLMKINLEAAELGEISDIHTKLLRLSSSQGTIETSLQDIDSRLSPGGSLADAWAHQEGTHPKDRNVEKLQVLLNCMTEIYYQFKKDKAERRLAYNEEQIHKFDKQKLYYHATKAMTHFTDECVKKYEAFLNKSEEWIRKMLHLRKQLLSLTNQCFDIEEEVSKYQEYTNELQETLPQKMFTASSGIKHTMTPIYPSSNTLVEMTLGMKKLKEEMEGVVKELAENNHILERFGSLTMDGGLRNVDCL

[2] = molecular target: T2, TGF-beta receptor type-1 (Homo sapiens) (UniProt P36897); conditions: at 1 µM
T2 sequence (whole entry): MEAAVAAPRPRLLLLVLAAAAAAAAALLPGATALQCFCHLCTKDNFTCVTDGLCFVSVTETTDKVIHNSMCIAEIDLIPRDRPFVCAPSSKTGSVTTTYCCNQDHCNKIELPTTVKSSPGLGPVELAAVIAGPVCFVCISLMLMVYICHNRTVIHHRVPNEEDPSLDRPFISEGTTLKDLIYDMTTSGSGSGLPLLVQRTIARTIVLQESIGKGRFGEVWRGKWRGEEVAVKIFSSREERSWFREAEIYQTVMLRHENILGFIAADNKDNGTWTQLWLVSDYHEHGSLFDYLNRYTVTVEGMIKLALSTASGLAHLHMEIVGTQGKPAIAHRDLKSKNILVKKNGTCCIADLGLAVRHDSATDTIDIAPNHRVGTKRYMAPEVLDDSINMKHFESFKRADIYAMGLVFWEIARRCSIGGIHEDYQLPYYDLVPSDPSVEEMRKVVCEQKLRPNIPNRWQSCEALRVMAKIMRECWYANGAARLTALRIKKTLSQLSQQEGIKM

[3] = molecular target: T2, TGF-beta receptor type-1 (Homo sapiens); conditions: at 10 µM
[4] = molecular target: Insulin-like growth factor 1 receptor (Homo sapiens) (UniProt P08069); conditions: at 1 µM
[5] = molecular target: Insulin-like growth factor 1 receptor (Homo sapiens) (UniProt P08069); conditions: at 10 µM
[6] = molecular target: T3, Inhibitor of nuclear factor kappa-B kinase subunit alpha (Homo sapiens) (UniProt O15111); conditions: at 1 µM
T3 sequence (whole entry): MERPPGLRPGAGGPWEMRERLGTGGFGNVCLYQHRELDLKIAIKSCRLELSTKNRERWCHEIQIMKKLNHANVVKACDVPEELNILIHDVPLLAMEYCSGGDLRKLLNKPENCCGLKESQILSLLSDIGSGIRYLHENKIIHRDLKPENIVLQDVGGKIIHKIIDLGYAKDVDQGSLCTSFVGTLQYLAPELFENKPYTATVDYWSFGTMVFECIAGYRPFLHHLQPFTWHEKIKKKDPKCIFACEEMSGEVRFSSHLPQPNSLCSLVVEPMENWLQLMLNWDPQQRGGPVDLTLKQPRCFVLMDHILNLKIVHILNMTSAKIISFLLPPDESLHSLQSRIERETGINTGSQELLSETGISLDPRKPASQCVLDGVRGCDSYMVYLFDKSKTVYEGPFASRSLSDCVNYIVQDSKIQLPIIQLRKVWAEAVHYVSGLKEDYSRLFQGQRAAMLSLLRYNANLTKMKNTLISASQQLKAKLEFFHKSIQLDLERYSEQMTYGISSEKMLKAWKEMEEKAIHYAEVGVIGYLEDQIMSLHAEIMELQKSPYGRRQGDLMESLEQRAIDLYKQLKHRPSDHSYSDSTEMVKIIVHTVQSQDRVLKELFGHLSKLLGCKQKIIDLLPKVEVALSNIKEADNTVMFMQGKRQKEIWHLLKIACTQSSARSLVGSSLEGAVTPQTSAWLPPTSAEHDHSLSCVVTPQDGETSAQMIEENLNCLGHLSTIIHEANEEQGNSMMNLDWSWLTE

[7] = molecular target: T3, Inhibitor of nuclear factor kappa-B kinase subunit alpha (Homo sapiens); conditions: at 10 µM
[8] = molecular target: T4, Inhibitor of nuclear factor kappa-B kinase subunit beta (Homo sapiens) (UniProt O14920); conditions: at 1 µM
T4 sequence (whole entry): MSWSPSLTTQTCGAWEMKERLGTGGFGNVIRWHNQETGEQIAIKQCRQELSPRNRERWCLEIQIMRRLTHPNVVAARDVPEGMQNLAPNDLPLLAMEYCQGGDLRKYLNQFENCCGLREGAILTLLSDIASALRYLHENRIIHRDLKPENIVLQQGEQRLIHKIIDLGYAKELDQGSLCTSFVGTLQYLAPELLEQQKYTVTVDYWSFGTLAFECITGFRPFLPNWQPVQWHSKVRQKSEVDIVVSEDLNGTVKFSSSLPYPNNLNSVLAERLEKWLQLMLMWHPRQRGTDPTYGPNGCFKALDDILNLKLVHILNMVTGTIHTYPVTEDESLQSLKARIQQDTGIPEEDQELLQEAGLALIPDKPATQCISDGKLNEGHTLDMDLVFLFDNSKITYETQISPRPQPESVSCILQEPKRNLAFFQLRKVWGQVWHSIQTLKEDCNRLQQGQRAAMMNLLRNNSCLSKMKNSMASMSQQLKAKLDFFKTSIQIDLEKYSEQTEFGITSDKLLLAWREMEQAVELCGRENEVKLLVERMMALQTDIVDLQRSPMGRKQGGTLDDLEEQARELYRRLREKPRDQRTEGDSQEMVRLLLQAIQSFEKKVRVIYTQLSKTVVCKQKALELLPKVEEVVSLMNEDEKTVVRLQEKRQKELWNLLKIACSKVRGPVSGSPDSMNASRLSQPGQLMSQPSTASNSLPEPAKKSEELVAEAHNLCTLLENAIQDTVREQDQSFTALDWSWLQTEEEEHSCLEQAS

[9] = molecular target: T4, Inhibitor of nuclear factor kappa-B kinase subunit beta (Homo sapiens); conditions: at 10 µM
[10] = molecular target: Insulin receptor (Homo sapiens) (UniProt P06213); conditions: at 1 µM
Chain of Insulin receptor (Homo sapiens) (P06213 28-758 limits assumed): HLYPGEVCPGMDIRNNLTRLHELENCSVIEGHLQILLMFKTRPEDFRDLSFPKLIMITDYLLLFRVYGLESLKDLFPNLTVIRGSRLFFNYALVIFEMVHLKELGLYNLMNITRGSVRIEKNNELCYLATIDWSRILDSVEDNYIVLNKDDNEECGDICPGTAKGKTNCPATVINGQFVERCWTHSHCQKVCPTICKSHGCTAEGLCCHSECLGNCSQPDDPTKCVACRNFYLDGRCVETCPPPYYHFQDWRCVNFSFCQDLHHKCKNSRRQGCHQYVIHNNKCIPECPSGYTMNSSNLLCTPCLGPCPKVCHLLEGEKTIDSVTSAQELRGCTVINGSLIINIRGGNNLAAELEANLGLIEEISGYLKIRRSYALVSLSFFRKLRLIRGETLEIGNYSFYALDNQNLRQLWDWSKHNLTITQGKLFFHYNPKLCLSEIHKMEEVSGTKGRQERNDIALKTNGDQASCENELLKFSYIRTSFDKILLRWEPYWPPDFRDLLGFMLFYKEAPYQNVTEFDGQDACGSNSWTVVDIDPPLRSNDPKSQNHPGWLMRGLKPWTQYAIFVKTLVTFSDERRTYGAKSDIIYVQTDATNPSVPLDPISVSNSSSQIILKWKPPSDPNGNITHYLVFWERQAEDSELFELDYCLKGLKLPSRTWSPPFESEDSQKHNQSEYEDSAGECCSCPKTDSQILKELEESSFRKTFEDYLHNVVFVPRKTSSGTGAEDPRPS
Chain of Insulin receptor (Homo sapiens) (P06213 763-1382 limits assumed): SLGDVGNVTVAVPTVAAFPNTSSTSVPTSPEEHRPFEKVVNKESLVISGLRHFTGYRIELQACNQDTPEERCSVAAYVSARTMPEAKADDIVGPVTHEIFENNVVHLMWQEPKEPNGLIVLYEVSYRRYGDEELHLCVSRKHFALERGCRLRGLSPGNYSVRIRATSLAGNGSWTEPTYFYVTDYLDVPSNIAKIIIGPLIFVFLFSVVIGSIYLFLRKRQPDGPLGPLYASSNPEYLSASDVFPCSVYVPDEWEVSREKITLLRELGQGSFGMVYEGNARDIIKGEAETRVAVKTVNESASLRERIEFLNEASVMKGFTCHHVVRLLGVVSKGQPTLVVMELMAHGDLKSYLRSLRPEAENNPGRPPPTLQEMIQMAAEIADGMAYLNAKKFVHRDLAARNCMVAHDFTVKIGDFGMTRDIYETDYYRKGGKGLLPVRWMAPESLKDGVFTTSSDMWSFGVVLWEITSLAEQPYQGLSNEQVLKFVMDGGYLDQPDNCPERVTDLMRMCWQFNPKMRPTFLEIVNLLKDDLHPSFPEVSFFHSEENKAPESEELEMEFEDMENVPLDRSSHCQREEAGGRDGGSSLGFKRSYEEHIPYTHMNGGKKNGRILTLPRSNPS

Chain of Insulin-like growth factor 1 receptor (Homo sapiens) (P08069 31-736 limits assumed): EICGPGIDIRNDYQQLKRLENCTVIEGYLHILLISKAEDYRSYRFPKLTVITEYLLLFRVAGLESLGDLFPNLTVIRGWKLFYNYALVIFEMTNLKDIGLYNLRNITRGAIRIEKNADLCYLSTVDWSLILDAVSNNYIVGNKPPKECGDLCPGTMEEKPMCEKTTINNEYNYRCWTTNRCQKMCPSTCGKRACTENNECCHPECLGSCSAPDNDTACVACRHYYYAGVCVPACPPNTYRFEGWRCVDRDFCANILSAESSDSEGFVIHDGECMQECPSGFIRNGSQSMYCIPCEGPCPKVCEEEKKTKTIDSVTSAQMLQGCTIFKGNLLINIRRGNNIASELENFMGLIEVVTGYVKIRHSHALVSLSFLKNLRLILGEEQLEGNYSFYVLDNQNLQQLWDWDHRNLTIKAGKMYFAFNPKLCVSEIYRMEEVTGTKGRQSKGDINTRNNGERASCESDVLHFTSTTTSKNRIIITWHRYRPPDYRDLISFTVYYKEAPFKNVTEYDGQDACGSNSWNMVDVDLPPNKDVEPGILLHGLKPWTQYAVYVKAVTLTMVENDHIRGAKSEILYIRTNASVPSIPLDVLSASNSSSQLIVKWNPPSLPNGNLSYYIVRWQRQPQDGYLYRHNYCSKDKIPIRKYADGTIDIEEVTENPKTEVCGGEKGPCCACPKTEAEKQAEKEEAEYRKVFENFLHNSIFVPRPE
Chain of Insulin-like growth factor 1 receptor (Homo sapiens) (P08069 741-1367 limits assumed): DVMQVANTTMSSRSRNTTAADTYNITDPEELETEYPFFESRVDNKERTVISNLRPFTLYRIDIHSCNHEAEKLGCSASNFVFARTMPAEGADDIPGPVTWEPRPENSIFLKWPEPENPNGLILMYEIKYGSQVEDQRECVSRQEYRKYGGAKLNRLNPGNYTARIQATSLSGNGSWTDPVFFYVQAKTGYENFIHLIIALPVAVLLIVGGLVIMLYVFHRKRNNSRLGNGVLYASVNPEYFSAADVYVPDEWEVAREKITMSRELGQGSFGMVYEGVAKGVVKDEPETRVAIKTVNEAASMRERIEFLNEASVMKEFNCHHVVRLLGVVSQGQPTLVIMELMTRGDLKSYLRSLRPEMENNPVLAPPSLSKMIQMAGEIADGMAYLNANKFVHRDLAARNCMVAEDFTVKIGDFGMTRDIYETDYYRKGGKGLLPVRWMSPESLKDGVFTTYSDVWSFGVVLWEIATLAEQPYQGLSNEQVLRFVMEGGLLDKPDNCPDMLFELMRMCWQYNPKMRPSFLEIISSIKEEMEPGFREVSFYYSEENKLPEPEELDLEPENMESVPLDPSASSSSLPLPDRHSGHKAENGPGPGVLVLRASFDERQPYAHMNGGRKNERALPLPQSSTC

## O=Nc1c(-c2c(O)[nH]c3ccccc23)[nH]c2ccccc12
[1]
  residual activity: 1%
[2]
  residual activity: 104%
[3]
  residual activity: 73%
[4]
  residual activity: 40%
[5]
  residual activity: 20%
[6]
  residual activity: 76%
[7]
  residual activity: 57%
[8]
  residual activity: 87%
[9]
  residual activity: 67%
[10]
  residual activity: 17%
